Experimental data reported in PubChem BioAssay (EPA / NIEHS).
Active and inactive are the calls of the source. The calls were made as follows: active = hit-call score of the fitted dose curve at least 0.9, where 1 is the maximum; inactive = score below 0.9.

What follows are molecules tested on Interleukin 6 (IL6), IL6 (gene 3569) (assay: LTEA_HepaRG_IL6: Life Technologies and Expression Analysis (LTEA) Assay for Interleukin 6 (IL6) using HepaRG (AID 2283509)). Conditions: mRNA level, 48 h; actives raise or lower the signal.
Protocol: LTEA_HepaRG is a cell based, multiplexed-readout assay that uses HepaRG, a human liver cell line, with measurements taken at 48 hours after chemical dosing on a 96-well plate.LTEA_HepaRG_IL6 is one of 102 assay component(s) measured in the LTEA HepaRG cell culture assay. It is a marker of Inflammation.Data from the assay component LTEA_HepaRG_IL6 was analyzed into 1 endpoint. This assay endpoint, LTEA_HepaRG_IL6, was analyzed with bidirectional fitting relative to DMSO as the negative control and baseline of activity. Using a type of inducible reporter, measures of mRNA induction for gain or loss-of-signal activity can be used to understand regulation of transcription factor activity. To generalize the intended target to other relatable targets, this assay endpoint is annotated to the cytokine intended target family, where the subfamily is interleukins.
A total of 1060 chemcials from the ToxCast library were tested in eight-point concentration-response experiments. Cell culture and cytotoxicity assays were conducted at Thermo Fisher Scientific's Custom Services facility (Madison, WI). A single lot of human HepaRG cells (Thermo Fisher Scientific, Frederick, MD) was used for the cell culture experiments. 96-well format collagen type I coated plates of human HepaRG cells were prepared using established methods. Briefly, cryopreserved HepaRG cells were thawed, plated at a density of approximately 100,000 cells/well in HepaRG Thaw, Plate, and General Purpose media (HPRG770, Thermo Fisher Scientific), and incubated for 48 hours. 0.5% DMSO was selected as vehicle control to balance the requisite need of DMSO in HepaRG cultures to maintain differentiation (for example, baseline metabolism, proportions of hepatocytes vs. cholangiocytes), while enabling further hepatic receptor pathway activation (for example, PXR and CAR) in response to chemical exposure. 48 hours after plating, the culture medium was replaced with HepaRG Serum-Free Incudtion Media. Cells were exposed to each test chemical in duplicate and maintained in CO2 incubators for another 48 hours. Chemical plates were thawed to room temperature and 200x concentrations of treatment groups were prepared. 8-point conentration-reponse curves were made with the highest exposure at 100 uM, followed by half-log dilutions, all in 0.5% DMSO. Each test plate contained variouse controls, induction positive controls (1mM phenobarbital), cytotoxicity positive controls ([…] aflatoxin B1), vehicle controls (0.5% DMSO), and total lysis controls (0.5% DMSO). Cell morphology images were taken using an Essen IncuCyte FLR automated microscope, with six 96-well plates imaged in about 24 minutes. Images were captured and exported and JPEG files. Spent culture media was transfered to black-well plates for the LDH assay, and remaining media was sorted at -80 C for later use. Cells were treated with RLT buffer and frozen until shipped for gene expression analysis. Total RNA was isolated from the cell suspension in 75 uL of Buffer RLT (Qiagen, Germantown, MD 20874) by Quintiles/Expression Analysis (Durham, NC) using a custom isolation procedure. Total RNA from each plate well was transferred to a preamplification plate. Fluidigm's 96.96 Dynamic ArrayTM (Fluidigm, Amsterdam, the Netherlands) technology was used for gene expression analyses by quantitative reverse transcription polymerase chain reaction (qRT-PCR, performed by Quintiles/Expression Analysis, Durham, NC)89. Standard TaqManTM Assays (Applied Biosystems/ThermoFisher Scientific, Foster City, CA) were used to assess the expression of 93 genes selected based on their selectivity and sensitivity to important hepatic receptors known to be modulated by environmental chemicals; importance in human hepatocyte functionality; and hepatotoxicity. […]

Row | SMILES | outcome | AC50
1 | ClC1=C(Cl)[C@]2(Cl)[C@@H]3[C@@H](Cl)[C@H]4O[C@H]4[C@@H]3C1(Cl)C2(Cl)Cl | inactive | 
2 | C=CC(=O)NCNC(=O)C=C |  | 50 µM (active)
3 | CCC(=O)O[C@H]1CC[C@H]2[C@@H]3CCC4=CC(=O)CC[C@]4(C)[C@H]3CC[C@]12C |  | 33.1 µM (active)
4 | CCCCCCCCCC[N+](C)(C)CCCCCCCCCC |  | 78.3 µM (active)
5 | CC#Cc1cc(C)nc(Nc2ccccc2)n1 |  | 23.6 µM (active)
6 | O=C(O)C(F)(F)C(F)(F)C(F)(F)C(F)(F)C(F)(F)F | inactive | 
7 | CCC(C)(c1ccc(O)cc1)c1ccc(O)cc1 | inactive | 
8 | Nn1cnnc1 | inactive | 
9 | CN(C)CCO | inactive | 
10 | CC(c1ccc(O)cc1)(c1ccc(O)cc1)c1ccc(O)cc1 |  | 80.8 µM (active)
11 | Cc1cccc([N+](=O)[O-])c1 | inactive | 
12 | CCCN(CCC)N=O | inactive | 
13 | Cc1cc(O)ccc1Cl | inactive | 
14 | CCOC(=O)C(O)(c1ccc(Cl)cc1)c1ccc(Cl)cc1 | inactive | 
15 | CO/C=C(/C(=O)OC)c1ccccc1COc1cccc(C(F)(F)F)n1 |  | 9.02 µM (active)
16 | c1cc2ccc3cccc4ccc(c1)c2c34 | inactive | 
17 | O=S(=O)(O)C(F)(F)C(F)(F)C(F)(F)C(F)(F)F | inactive | 
18 | CC(C)(O)C(=O)Nc1ccc([N+](=O)[O-])c(C(F)(F)F)c1 | inactive | 
19 | CC(C)(c1ccccc1)c1ccc(O)cc1 | inactive | 
20 | Oc1ccc(C(c2ccc(O)cc2)(C(F)(F)F)C(F)(F)F)cc1 |  | 91.8 µM (active)

Row | SMILES | outcome | AC50
21 | O=C(N[C@H]1CN2CCC1CC2)c1cc2ccoc2cn1 | inactive | 
22 | c1ccc(-c2ccccc2)cc1 | inactive | 
23 | CCC(C)c1cc([N+](=O)[O-])cc([N+](=O)[O-])c1O (stereo not given) |  | 4.95 µM (active)
24 | CCOCCOC(C)=O | inactive | 
25 | O=C(O)C(F)(F)C(F)(F)C(F)(F)C(F)(F)C(F)(F)C(F)(F)C(F)(F)C(F)(F)F |  | 78.6 µM (active)
26 | Cc1ccc(O)c(C)c1 | inactive | 
27 | Oc1ccc(Cl)cc1Cl | inactive | 
28 | Cc1ccccc1CO[C@@H]1C[C@@]2(C(C)C)CC[C@]1(C)O2 | inactive | 
29 | Clc1ccc(C(Cl)(Cl)Cl)cc1 | inactive | 
30 | COc1ccc(O)c(C(C)(C)C)c1 | inactive | 
31 | O=C(NC(=O)c1cc(F)c(F)cc1Cl)Nc1cc(F)ccc1N1CCC(C(=O)O)CC1 | inactive | 
32 | NS(=O)(=O)C(F)(F)C(F)(F)C(F)(F)C(F)(F)C(F)(F)C(F)(F)C(F)(F)C(F)(F)F |  | 38.9 µM (active)
33 | Cc1ccccc1O | inactive | 
34 | ClC(Cl)=C(c1ccc(Cl)cc1)c1ccc(Cl)cc1 | inactive | 
35 | CCOP(=S)(OCC)SCSC(C)(C)C | inactive | 
36 | CCNc1nc(NC(C)C)nc(SC)n1 | inactive | 
37 | CCCCCCCCOC(=O)c1ccccc1C(=O)OCCCCCCCC | inactive | 
38 | CC(C)C(=O)OCC(C)(C)C(OC(=O)C(C)C)C(C)C (stereo not given) | inactive | 
39 | Cc1cc(-c2ccc(N)c(C)c2)ccc1N | inactive | 
40 | Cc1cc2c3c(c1)C(c1ccccc1)=N[C@@H](NC(=O)c1ccncc1)C(=O)N3CC2 | inactive | 
